# Experimental data reported in PubChem BioAssay AID743279 (National Center for Advancing Translational Sciences (NCATS), 2014).
# In all, about 360,000 compounds went through this assay and about 17,000 (4.7%) were called active. Roughly 5% stayed inconclusive and do not appear here. The sample holds actives, similar compounds and a random draw of the others, so the mix is not that of the screen. A number with no mark means an inactive call. Cut-off read from the data, not from the text of the source: active = activity change below about -50%; inconclusive = mostly about -30% to -49%; inactive = weaker than that.
# Assay: qHTS for Inhibitors of Inflammasome Signaling: IL-1-beta AlphaLISA Primary Screen
# Conditions: THP-1 LPS/ATP IL-1B secretion, 16 h; at 57.5 µM, active compounds read low
# In short: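 THP-1 cells pretreated 1 hr with compounds (up to 57.5 uM final), then stimulated with LPS (250 ng/mL final) plus ATP (1.25 mM final); secreted IL-1B measured by AlphaLISA after 16 hr, decreased signal indicating inhibition.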
# % is set by controls: 0 for no effect and ±100 for the full control effect.
row,SMILES,activity change
1,Cc1cc(C)c(C2C3=C(Nc4c2c(C)nn4-c2ccccn2)c2ccccc2C3=O)c(C)c1 (configuration not stated),-68.9% (active)
2,CC(=O)N1CCN(Cc2cc(=O)oc3cc(C)ccc23)CC1,19.5%
3,CCn1ccnc1CN(C)Cc1nc(-c2ccc3c(c2)OCO3)no1,1.77%
4,O=C(Nc1cccc(-c2cscn2)c1)C1CCN(Cc2ccsc2)CC1,-28.7%
5,C[C@H]1CN([C@@H](C)CO)C(=O)CCCn2cc(nn2)CO[C@@H]1CN(C)S(=O)(=O)c1ccc(-n2cccn2)cc1,-21.5%
6,CN1c2ccc(C=O)c3c(C=O)ccc(c23)N(C)C1(C)C,-96.3% (active)
7,O=C1CCC(=O)N(O)CCCCCNC(=O)CCC(=O)N(O)CCCCCNC(=O)CCC(=O)N(O)CCCCCN1,38.7%
8,CN(C)CCCn1c(N)c(C#N)c2nc(C#N)c(C#N)nc21,-105% (active)
9,CN(C)C(=O)c1coc2nc3ccccc3nc12,25.5%
10,C=CCc1ccccc1OCC(O)CN1CCN(CCO)CC1 (configuration not stated),9.73%
11,COc1cc2c(cc1OC)CN(C(C)C(=O)Nc1cccc(S(=O)(=O)N3CCOCC3)c1)CC2 (configuration not stated),-4.78%
12,CC(C)C(NC(=O)c1c(F)cccc1F)C(=O)NCc1ccncc1 (configuration not stated),4.1%
13,Cc1cccc(Oc2c([N+](=O)[O-])c(=O)n(C)c3ccccc23)c1,-101% (active)
14,O=C(/C=C/c1ccc(Cl)cc1Cl)c1cccnc1,-59.5% (active)
15,COc1ccc(-c2cc(NC(C)=O)c3ncc(-c4cc(OC)c(OC)c(OC)c4)n3c2)cn1,41.4%
16,Fc1ccc(N2N=C(c3cccs3)CC2c2ccco2)c(F)c1 (configuration not stated),5.22%
17,C/C(=N\NC(=O)c1ccccc1F)c1ccccn1,-100% (active)
18,COc1ccccc1CNC(=O)COC(=O)CNS(=O)(=O)c1ccc(NC(C)=O)cc1,32.4%
19,CC1(C(=O)NS(=O)(=O)Cc2cccc(Cl)c2)CCN1C(=O)Cc1ccccc1 (configuration not stated),3.48%

row,SMILES,activity change
1,CN(C)C(CNC(=O)c1cccc(S(=O)(=O)N2CCc3ccccc3C2)c1)c1ccccc1 (configuration not stated),-16.7%
2,S=C(c1ccc(-c2ccccc2)o1)N1CCCCC1,-56.6% (active)
3,COc1ccccc1-n1nnnc1SCC(=O)NC(=O)Cc1ccccc1,4.79%
4,COc1ccc(C2=NN(C(=O)CSc3nnnn3C)C(c3ccco3)C2)cc1 (configuration not stated),-17.6%
5,O=C(C(Cc1ccccc1)n1cccc1)N1CCN(C2CCCCC2)CC1 (configuration not stated),8.33%
6,O=C(Nc1ccc(S(=O)(=O)N2CCOCC2)cc1)C1CCN(S(=O)(=O)c2ccc(Cl)cc2)CC1,-6.97%
7,O=C(Nc1ccc(F)cc1)N1CCN(c2ccc(F)cc2)CC1,2.96%
8,CC1=C(C(=O)N2CCOCC2)CC(CC(=O)NCc2cccs2)C(=O)N1CCCN1CCCC1=O (configuration not stated),2.1%
9,CCOC(=O)c1sc(NC(=O)CCN2CCOCC2)c(C(=O)OCC)c1C,0%
10,CC(C)NC(=O)C1(C)CCCCCN1C(=O)c1ccc(-c2ccccc2)cc1 (configuration not stated),-2.6%
11,O=C(Cc1cccc2ccccc12)NNC(=O)Nc1ccc(Cl)cc1,-50% (active)
12,CN(C(=O)c1cccc(NC(=O)Cc2ccc(NC(=O)C3CCCN(C(=O)C4CC4)C3)cc2)c1)C1CC1 (configuration not stated),54.5%
13,COc1ccc(CNC(=O)C2CCN(C(=O)c3ccccc3)CC2)cc1,0%
14,COc1ccc(NC(=O)CCCOc2ccc(C(C)=O)cc2)cc1S(=O)(=O)N1CCCCC1,5.4%
15,COc1cc(CCC(=O)N2CCN(c3ccccc3Cl)CC2)cc(OC)c1OC,7.36%
16,CCC(Sc1nncn1C)C(=O)Nc1nnc(-c2ccc(Cl)cc2)s1 (configuration not stated),-11%
17,COc1ccccc1CNC(=O)C1CCN(S(=O)(=O)c2ccc3c(c2)CC(C)N3C(=O)C2CC2)CC1 (configuration not stated),-26%
18,Cc1ccc(NC(=S)NC(NC(=O)Cc2cccc3ccccc23)C(Cl)(Cl)Cl)cc1 (configuration not stated),1.31%
19,O=C(C[C@H]1C[C@H]2c3cc(NS(=O)(=O)c4ccc(F)cc4)ccc3O[C@H]2[C@H](CO)O1)NCc1cc(F)ccc1F,9.17%

row,SMILES,activity change
1,COCOc1cccc(CN2CCC(C)(Oc3ccc(SC)cc3)C2)c1 (configuration not stated),-9.11%
2,CCOC(=O)/C(=C\c1ccc([N+](=O)[O-])cc1)C(=O)c1cc(C(C)=O)c(Nc2ccccc2)s1,-116% (active)
3,COc1ccc(/C=C2\SC(=S)N(CCCC(=O)NC3CCCC3)C2=O)cc1OC,7.66%
4,Cc1ccnc(NS(=O)(=O)c2ccc(NC(=O)c3oc4ccc(F)cc4c3C)cc2)n1,4.03%
5,CN(Cc1ccccc1)C(=O)COC(=O)/C=C/c1ccc2c(c1)OCO2,-60.4% (active)
6,Cc1ccc(-c2c(N)nc3ncccn23)cc1,7.85%
7,O=S(=O)(NCCCc1ccccc1)c1ccc(Br)cc1,8.22%
8,N#C/C(=C/c1ccc(-c2ccccc2[N+](=O)[O-])o1)C(=O)NCCN1CCCCC1,-54.1% (active)
9,CCCCc1nc(SCC(=O)Nc2nnc(C(C)C)s2)n[nH]1,10.5%
10,O=C(NNc1nc(N2CCCC2)nc(N2CCCC2)n1)c1ccccc1,-0.122%
11,O=S1(=O)CC(N2CCN(CCO)CC2)CN1C1CCCC1 (configuration not stated),-8.55%
12,COc1c(C)cc(C(O)c2ncc(-c3cccc(C(F)(F)F)c3)[nH]2)cc1C (configuration not stated),-19.6%
13,CCNC(=O)COC(=O)/C=C/c1c(C)nn(Cc2cccc(OC)c2)c1Cl,-4.38%
14,Cc1cc(C)cc(C(=O)N2CCN=C2SCc2ccc([N+](=O)[O-])cc2)c1,7.28%
15,CC(C)C1Cc2[nH][nH]c(=O)c2C(c2ccc(Cl)cc2)O1 (configuration not stated),0.108%
16,S=C(c1ccccc1)N1CCCC1,9.49%
17,CS(=O)(=O)N(CC(=O)N1CCCCCC1)c1cccc(Cl)c1Cl,-9.4%
18,O=C(CSc1n[nH]c(=O)n1-c1ccccc1)Nc1ccccc1C(F)(F)F,14.4%
19,CCN1CCC2(CC1)N=C(c1ccc(F)cc1)C(=S)N2C(=O)c1ccc(C)cc1,-115% (active)
